Laboratory results taken from PubChem BioAssay.
A number with no mark means an inactive call. How the calls were made is not given here.

The compounds below were run against Pantothenate synthetase (Mycobacterium tuberculosis (strain ATCC 25618 / H37Rv)) (UniProt P9WIL5) (assay: Coupled enzyme confirmation of inhibitors against recombinant Mtb PanC (AID 375;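 further: 0% = full reaction with vehicle and 100% = no enzyme background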)). Conditions: coupled enzyme assay; at 10 µM, active compounds read high.
Pantothenate synthetase (Mycobacterium tuberculosis (strain ATCC 25618 / H37Rv)), sequence (P9WIL5 whole entry, looked up): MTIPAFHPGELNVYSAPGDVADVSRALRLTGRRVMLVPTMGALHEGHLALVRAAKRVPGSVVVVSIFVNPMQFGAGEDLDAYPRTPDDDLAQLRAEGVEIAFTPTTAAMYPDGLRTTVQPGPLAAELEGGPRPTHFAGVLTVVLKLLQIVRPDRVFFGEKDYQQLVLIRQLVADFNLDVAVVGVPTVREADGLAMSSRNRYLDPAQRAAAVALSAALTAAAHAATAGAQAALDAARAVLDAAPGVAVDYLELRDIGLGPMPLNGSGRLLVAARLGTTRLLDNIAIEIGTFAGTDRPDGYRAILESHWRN
With O=C1NC(c2ccco2)Nc2ccccc21 (stereo not given) the inhibition was 0%.
CCC1(C(=O)OC)NC(c2cccc(F)c2)C2C(=O)N(C)C(=O)C21 (stereo not given) showed an inhibition of 3%.
Compound O=C(Nc1ccccc1N1CCOCC1)c1ccc2ccccc2n1 has an inhibition of 0%.
COc1ccccc1C(=O)NCC(=O)Nc1ccccc1 was tested, and the inhibition was 0%.
Work on Cc1cc(C)nc(SCc2ccc3nonc3c2)n1 yielded an inhibition of 1%.
COc1ccc(N(CC(=O)NC2CCCC2)C(=O)Cn2nnc(-c3ccc(C)cc3)n2)cc1 gave an inhibition of 0%.
With CO[C@H]1C=CO[C@@]2(C)Oc3c(C)c(O)c4c(O)c(c(C=NN5CCN(C)CC5)c(O)c4c3C2=O)NC(=O)C(C)=CC=C[C@H](C)[C@H](O)[C@@H](C)[C@@H](O)[C@@H](C)[C@H](OC(C)=O)[C@@H]1C the inhibition was 3%.
With Cc1ccc2c(c1)C1CCCC3C1N2CC(=O)N3Cc1ccccc1 (stereo not given) the inhibition was 0%.
Compound COc1ccc(N2CCN(CCCNC(=O)CC3Oc4ccc(C)cc4NC3=O)CC2)cc1 (stereo not given) has an inhibition of 0%.
CCOC(=O)N1CCN(Cc2cc(=O)oc3ccc4ccccc4c23)CC1 gave an inhibition of 6%.
O=C(NCc1ccco1)c1ccccc1Nc1ccc(F)cc1 was tested, and the inhibition was 0%.
COC(=O)CCC(=O)Nc1ccc(OC)cc1 gave an inhibition of 0%.
In the case of CC(=O)Nc1cccc(NC(=O)c2oc3ccccc3c2C)c1, the inhibition is reported as 0%.
In the case of CC(C)Cn1c(-c2ccc(F)cc2)n[nH]c1=S, the inhibition is reported as 0%.
Work on N#CCCN(Cc1cccnc1)C(=O)Nc1ccc(Cl)c(Cl)c1 yielded an inhibition of 1%.
Cc1ccc(C)c(NC(=O)CC(NCCCN2CCOCC2)C(=O)O)c1 (stereo not given) showed an inhibition of 7%.
For CCn1c(NCc2ccc(N(C)C)cc2)nc2ccccc21, the inhibition was 0%.
In the case of CN(C)C(=O)COc1ccc2cc(-c3ccccc3)c(=O)oc2c1, the inhibition is reported as 1%.
CC(C)CC(c1nnnn1CC1CCCO1)N1CCN(Cc2ccc3c(c2)OCO3)CC1 (stereo not given) showed an inhibition of 0%.
Cc1ccc(S(=O)(=O)N2CCC(C(=O)N[C@@H](Cc3ccccc3)C(=O)O)CC2)cc1 gave an inhibition of 0%.
For O=C(NCc1cccnc1)c1ccccc1Br, the inhibition was 7%.
Work on N#Cc1cc2ccc(N3CCOCC3)cc2cc1C#N yielded an inhibition of 0%.
Compound Clc1ccc(-n2ncc3c(NCCCn4ccnc4)ncnc32)cc1 has an inhibition of 0%.
Work on CCOC(=O)c1nnc2cc(-c3ccc(Br)cc3)nn2c1C yielded an inhibition of 0%.
For Cn1cccc1C1NC(=O)c2c(sc3c2CCC(C(C)(C)C)C3)N1 (stereo not given), the inhibition was 3%.
COc1cc(CNc2ccc(N3CCOCC3)c(C(=O)O)c2)ccc1OCC(N)=O was tested, and the inhibition was 1%.
With CCN(CC)C(=O)c1ccc(CS(=O)(=O)c2ccc(OC)cc2)o1 the inhibition was 1%.
In the case of CCC(Sc1ccc(C(=O)O)cc1)C(=O)O (stereo not given), the inhibition is reported as 2%.
Cc1cccc2cc(CN(CCN3CCCC3)C(=O)NC3CCCCC3)c(=O)[nH]c12 gave an inhibition of 0%.
With O=C(O)c1c(Cl)c(Cl)c(Cl)c(Cl)c1C(=O)N1CCOCC1 the inhibition was 0%.
CC(=O)c1c(C)[nH]c(C(=O)OCc2nnc(-c3ccccc3)o2)c1C was tested, and the inhibition was 0%.
COc1ccc(C(c2sc3nc(C)nn3c2O)N2CCCCC2)cc1 (stereo not given) was tested, and the inhibition was 0%.
With COc1ccccc1NC(=O)CSC1CC(=O)N(c2ccc3c(c2)OCO3)C1=O (stereo not given) the inhibition was 0%.
Compound Cc1cc(C)n2nc(S(=O)(=O)N(C)c3ccccc3)nc2n1 has an inhibition of 0%.
Compound N#CC1=C(N)C(C#N)(C#N)[C@H](c2ccsc2)[C@H]2COCC=C12 has an inhibition of 0%.
Work on CC(=O)[C@H]1CC[C@H]2[C@@H]3CCC4=CC(=O)CC[C@]4(C)[C@H]3CC[C@]12C yielded an inhibition of 5%.
C=CCC1(O)C(=O)Nc2ccccc21 (stereo not given) showed an inhibition of 0%.
COC(=O)C1=C(C)NC(C)=C(C(=O)OC)C1C(=O)OC1CCCCC1=O (stereo not given) was tested, and the inhibition was 0%.
CCn1cnc2sc(C(=O)Nc3ccc4c(c3)OCO4)c(C)c2c1=O gave an inhibition of 4%.
For COc1ccc(NC(=O)COc2ccccc2)c(OC)c1, the inhibition was 0%.
